FBW7 activator = human FBW7 E3 ligase activation, primary screen; normalized activity (activation), % at 26.1 µM; AlphaScreen FBW7–phospho-cyclin E peptide binding, activator screen; Q969H0; AID 1259310; 650,000 compounds, 0.13% hits; in the data active = normalized activity above about 1.9%;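 also: purified mutant Fbw7 with reduced substrate affinity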
MITF inh = blocks human microphthalmia-associated transcription factor. inhibition, % at 2.6 µM. 650,000 compounds, 0.91% hits. O75030. AlphaScreen MITF homodimerization, bead proximity signal. AID 1259374; in the data active = inhibition above about 50%;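 also: 0% = vehicle wells with protein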
TEAD-YAP block = TEAD-YAP interaction inhibition; HEK-TIYL cells, TEAD-Gal4/YAP UAS-luciferase luminescence; inhibition, % at 9.12 µM; 640,000 compounds, 1.4% hits; AID 1259422; in the data active = inhibition above about 32%;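 also: 0% = median of test compound wells and 100% = reference inhibitor wells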
GPR151 activ = activates the human receptor GPR151; PathHunter beta-arrestin GPR151 cells, luminescence; activation, % at 11.2 µM; 650,000 compounds, 1% hits; AID 1508602; in the data active = activation above about 4.9%;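 also: 0% = median of compound wells and 100% = cells with positive control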
Target sequence (Q8TDV0 whole entry, looked up): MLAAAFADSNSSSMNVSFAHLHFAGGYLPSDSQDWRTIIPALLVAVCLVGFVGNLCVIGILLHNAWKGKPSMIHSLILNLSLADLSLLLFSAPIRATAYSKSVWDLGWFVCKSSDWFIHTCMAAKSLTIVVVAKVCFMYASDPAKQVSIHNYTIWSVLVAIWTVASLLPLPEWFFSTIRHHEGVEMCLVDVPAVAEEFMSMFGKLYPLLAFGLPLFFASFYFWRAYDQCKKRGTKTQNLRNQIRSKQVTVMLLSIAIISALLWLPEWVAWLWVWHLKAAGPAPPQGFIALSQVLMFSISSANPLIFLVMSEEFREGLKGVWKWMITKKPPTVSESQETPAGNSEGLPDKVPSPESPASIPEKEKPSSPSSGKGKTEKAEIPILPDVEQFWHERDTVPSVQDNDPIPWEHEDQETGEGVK
GPR151 confirm = confirmation of human GPR151 activators; shares compounds with GPR151 activ; GPR151 PathHunter beta-arrestin cells, luminescence, 90 min; % of EA-reagent control over plate median; 6,700 tested, under 10 active; activation, % at 11.2 µM;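 active = mean percent activation across replicates above the confirmation screen cutoff of 4.91%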
GPR119 ag = counter-screen for GPR151 activators: effect on human GPR119. shares compounds with GPR151 activ. GPR119 PathHunter beta-arrestin cells, luminescence, 90 min; 0 = compound-well median, 100 = enzyme-acceptor control. activation, % at 11.2 µM. 6,700 compounds, 0.3% hits. AID 1508611;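 active = mean percent activation in the counterscreen above 29.09%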;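 also: counterscreen on off-target GPR119 to flag nonselective hits from the GPR151 activator screen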
* hit, by the source's call. In the library only some 3.4% were active in any assay of this set; here they are far more common.

`O=C(CN(c1cccc(Cl)c1)S(=O)(=O)c1ccc(Cl)cc1)N1CCOCC1` gave FBW7 activator 0, MITF inh -3, TEAD-YAP block 2, GPR151 activ 9.1*, GPR151 confirm 0 and GPR119 ag -7.
FC(F)(F)c1ccc(Cn2cnc3c(NCc4cccc(C(F)(F)F)c4)nc(Nc4nccc5ccccc45)nc32)cc1 was read as FBW7 activator 0, MITF inh 0, TEAD-YAP block 14, GPR151 activ 5.6*, GPR151 confirm 0 and GPR119 ag 3.
Cc1cc(Br)c(S(=O)(=O)N2CCCCC2)cc1C was read as FBW7 activator 0, MITF inh 12, TEAD-YAP block 1 and GPR151 activ -1.
Cc1ccccc1-n1c(SCC(=O)Nc2nccs2)nnc1-c1ccncc1 was read as FBW7 activator 0, MITF inh 0, TEAD-YAP block 21 and GPR151 activ -1.
Screening O=C(NCCC1=CCCCC1)c1ccc(N2CC3CC(C2)c2cccc(=O)n2C3)c(NC(=O)c2c(F)cccc2F)c1 (centres undefined) returned FBW7 activator 0, MITF inh 4, TEAD-YAP block -4, GPR151 activ 8.0*, GPR151 confirm 0 and GPR119 ag 3.
CC(C)n1cnc2c(NCCN3CCOCC3)nc(Nc3ccc(-n4ccnc4)cc3)nc21 was read as FBW7 activator 0, MITF inh 12, TEAD-YAP block 15, GPR151 activ 6.2*, GPR151 confirm -2 and GPR119 ag -15.
O=C(Nc1nc2ccc(Br)cc2s1)c1ccc(Oc2ccccc2)cc1 was read as FBW7 activator 0, MITF inh 12, TEAD-YAP block 0 and GPR151 activ 1.
Screening CCOc1cc(/C=N/N=C2/NC(=O)CS2)cc(Cl)c1O returned FBW7 activator 0, MITF inh 5, TEAD-YAP block -9, GPR151 activ 7.1*, GPR151 confirm 1 and GPR119 ag 2.
Fc1cccc(-c2nc3ccccc3[nH]2)c1 was read as FBW7 activator 0, MITF inh 1, TEAD-YAP block -43 and GPR151 activ -5.
CC1=C(C(=O)Nc2ccc(F)c(F)c2)C(c2cccc(Br)c2)NC(=S)N1 (centres undefined) was read as FBW7 activator 0, MITF inh 0, TEAD-YAP block -1 and GPR151 activ 0.
For CCOC(=O)CC(=O)N1CCc2nc(C)nc(N3CCCCCC3)c2C1 the results were FBW7 activator 0, MITF inh 10, TEAD-YAP block 4 and GPR151 activ 0.
For O=C(Nc1cccc(N=Cc2cc([N+](=O)[O-])cc([N+](=O)[O-])c2O)c1)c1ccco1 the results were FBW7 activator 0, MITF inh 13, TEAD-YAP block -2 and GPR151 activ 0.
`CCCS(=O)(=O)N1CCN(Cc2nc(C(C)(C)C)cs2)CC1` gave FBW7 activator 0, MITF inh -2, TEAD-YAP block -1, GPR151 activ 8.8*, GPR151 confirm 1 and GPR119 ag 4.
CCC(=O)Nc1ccc2nn(-c3ccc(Cl)cc3)nc2c1 was read as FBW7 activator 0, MITF inh 3, TEAD-YAP block -88 and GPR151 activ 0.
Screening O=C(N/N=C/c1ccc(F)cc1)c1ccccc1[N+](=O)[O-] returned FBW7 activator 0, MITF inh 8, TEAD-YAP block 4, GPR151 activ 7.0*, GPR151 confirm -1 and GPR119 ag -8.
`Cc1cc(Cl)nc(Cl)c1C(=O)Nc1ccccc1F` gave FBW7 activator 0, MITF inh -7, TEAD-YAP block -6 and GPR151 activ 1.
COc1cc(-c2cn[nH]c2)ccc1C(=O)NCCc1ccco1 was read as FBW7 activator 0, MITF inh 18, TEAD-YAP block -57 and GPR151 activ -1.
CCCC1NC(=S)N(C2CCCCC2)C1=O (centres undefined) was read as FBW7 activator 0, MITF inh -9, TEAD-YAP block -7 and GPR151 activ 1.
CC(C)c1nc(CNc2nc3nonc3nc2N(C)C)cs1 was read as FBW7 activator 0, MITF inh 15, TEAD-YAP block 3, GPR151 activ 6.8*, GPR151 confirm -1 and GPR119 ag -8.
CC(C)NC(=O)CCc1nnc2n(Cc3ccc(F)cc3)c(=O)c3ccccc3n12 was read as FBW7 activator 1, MITF inh 14, TEAD-YAP block 5, GPR151 activ 8.0*, GPR151 confirm 1 and GPR119 ag 12.
`CCN(CC)C(=O)c1nn(-c2ccc(OC)cc2)c(=O)c2ccccc12` gave FBW7 activator 0, MITF inh 15, TEAD-YAP block 5 and GPR151 activ 2.
`COc1cc2c(cc1NC(=O)c1cccc([N+](=O)[O-])c1)oc1ccccc12` gave FBW7 activator 0, MITF inh 8, TEAD-YAP block -1, GPR151 activ 6.9*, GPR151 confirm 1 and GPR119 ag 0.
O=C(c1cccs1)N1CCN(C2CCCC2)CC1 was read as FBW7 activator 0, MITF inh 45, TEAD-YAP block -9 and GPR151 activ 0.
`COC(=O)C(Cc1c[nH]c2ccccc12)NC(=O)C(=O)c1c(C)[nH]c2ccccc12` (centres undefined) gave FBW7 activator 0, MITF inh 8, TEAD-YAP block 3, GPR151 activ 6.9*, GPR151 confirm 0 and GPR119 ag 6.
`Cc1nccn1CCNC(=O)c1cccc2ccccc12` gave FBW7 activator 0, MITF inh -1, TEAD-YAP block 1, GPR151 activ 6.0*, GPR151 confirm -1 and GPR119 ag -10.
Screening CCC(C)c1ccc(S(=O)(=O)NCC(C)(C)CN(C)C)cc1 (centres undefined) returned FBW7 activator 0, MITF inh 11, TEAD-YAP block 2 and GPR151 activ 0.
Screening Cc1cc([N+](=O)[O-])ccc1N1C(=O)C2CC=C(Cl)CC2C1=O (centres undefined) returned FBW7 activator 0, MITF inh 9, TEAD-YAP block 2, GPR151 activ 5.6*, GPR151 confirm 1 and GPR119 ag -3.
`CC(=O)NCCC(=O)Nc1ccc(S(=O)(=O)N(C)C)cc1` gave FBW7 activator 0, MITF inh -1, TEAD-YAP block -5 and GPR151 activ -2.
`Cc1ccc(/C=N/NC(=O)CNC(=O)c2ccc(Cl)cc2)o1` gave FBW7 activator 0, MITF inh 5, TEAD-YAP block -5 and GPR151 activ 2.
CN(C)c1ccc(C(CNC(=O)c2ccco2)N2CCN(c3ccc(F)cc3)CC2)cc1 (centres undefined) was read as FBW7 activator 0, MITF inh 14, TEAD-YAP block -52 and GPR151 activ -1.
`CC(C)C(=O)Nc1nnc(S(=O)(=O)N(C)c2ccc(Cl)cc2)s1` gave FBW7 activator 0, MITF inh 2, TEAD-YAP block 12, GPR151 activ 5.8*, GPR151 confirm -1 and GPR119 ag -4.

Bioassay records: PubChem, The Scripps Research Institute Molecular Screening Center
